# Assays:
# Assay in all cases: SPOT peptide array binding signal intensity (averaged, normalized) (arbitrary units (background-subtracted, floor 0; scale differs between SH3 domains)); higher = stronger binding of the SH3 domain to the peptide
# CaNbp2 = molecular target: CaNbp2
# Outline: (§1)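 GST-SH3 fusions from four yeast species, purified on glutathione Sepharose, were incubated at 10 μg/ml overnight at 4°C on membranes of synthetic 15-mer peptides in which cysteines were replaced with serines. Binding signal is the normalized, background-subtracted spot intensity averaged over replicates, in domain-specific arbitrary units.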
# CaRvs167 = molecular target: CaRvs167
# Outline: as §1
# CaRvs167-3 = molecular target: CaRvs167-3
# Outline: as §1
# CaSho1 = molecular target: CaSho1
# Outline: as §1
# CaSla1-D1-D2 = molecular target: CaSla1-D1-D2
# Outline: as §1
# CaSla1-D3 = molecular target: CaSla1-D3
# Outline: as §1
# ScAbp1 = molecular target: ScAbp1
# Outline: as §1
# ScBbc1 = molecular target: ScBbc1
# Outline: as §1
# ScBem1-D1 = molecular target: ScBem1-D1
# Outline: as §1
# ScBzz1-D1 = molecular target: ScBzz1-D1
# Outline: as §1
# ScBzz1-D2 = molecular target: ScBzz1-D2
# Outline: as §1
# ScCyk3 = molecular target: ScCyk3
# Outline: as §1
# ScFus1 = molecular target: ScFus1
# Outline: as §1
# ScHof1 = molecular target: ScHof1
# Outline: as §1
# ScHse1 = molecular target: ScHse1
# Outline: as §1
# ScLsb1 = molecular target: ScLsb1
# Outline: as §1
# ScLsb2 = molecular target: ScLsb2
# Outline: as §1
# ScLsb3 = molecular target: ScLsb3
# Outline: as §1
# ScLsb4 = molecular target: ScLsb4
# Outline: as §1
# ScMyo3 = molecular target: ScMyo3
# Outline: as §1
# ScMyo5 = molecular target: ScMyo5
# Outline: as §1
# ScNbp2 = molecular target: ScNbp2
# Outline: as §1
# ScPex13 = molecular target: ScPex13
# Outline: as §1
# ScRvs167 = molecular target: ScRvs167
# Outline: as §1
# ScSho1 = molecular target: ScSho1
# Outline: as §1
# ScSla1-D1-D2 = molecular target: ScSla1-D1-D2
# Outline: as §1
# ScSla1-D3 = molecular target: ScSla1-D3
# Outline: as §1
# SpAbp1-D1 = molecular target: SpAbp1-D1
# Outline: as §1
# SpBbc1 = molecular target: SpBbc1
# Outline: as §1
# SpBzz1-D1 = molecular target: SpBzz1-D1
# Outline: as §1
# SpBzz1-D2 = molecular target: SpBzz1-D2
# Outline: as §1
# SpCyk3 = molecular target: SpCyk3
# Outline: as §1
# SpHof1 = molecular target: SpHof1
# Outline: as §1
# SpHof1-2 = molecular target: SpHof1-2
# Outline: as §1
# SpHof1-3 = molecular target: SpHof1-3
# Outline: as §1
# SpHse1 = molecular target: SpHse1
# Outline: as §1
# SpLsb1 = molecular target: SpLsb1
# Outline: as §1
# SpLsb4 = molecular target: SpLsb4
# Outline: as §1
# SpMyo1 = molecular target: SpMyo1
# Outline: as §1
# SpNbp2 = molecular target: SpNbp2
# Outline: as §1
# SpPex13 = molecular target: SpPex13
# Outline: as §1
# SpRvs167 = molecular target: SpRvs167
# Outline: as §1
# SpSla1-D1-D2 = molecular target: SpSla1-D1-D2
# Outline: as §1
# SpSla1-D3 = molecular target: SpSla1-D3
# Outline: as §1
binder,measurement,setting,value
VTHRLRISIPGITGR,SPOT peptide array binding signal intensity,CaNbp2,882
same,SPOT peptide array binding signal intensity,CaRvs167,640
same,SPOT peptide array binding signal intensity,CaRvs167-3,2060
same,SPOT peptide array binding signal intensity,CaSho1,1000
same,SPOT peptide array binding signal intensity,CaSla1-D1-D2,16
same,SPOT peptide array binding signal intensity,CaSla1-D3,252
same,SPOT peptide array binding signal intensity,ScAbp1,9
same,SPOT peptide array binding signal intensity,ScBbc1,16.2
same,SPOT peptide array binding signal intensity,ScBem1-D1,33.5
same,SPOT peptide array binding signal intensity,ScBzz1-D1,44.5
same,SPOT peptide array binding signal intensity,ScBzz1-D2,374
same,SPOT peptide array binding signal intensity,ScCyk3,82
same,SPOT peptide array binding signal intensity,ScFus1,1730
same,SPOT peptide array binding signal intensity,ScHof1,1
same,SPOT peptide array binding signal intensity,ScHse1,1450
same,SPOT peptide array binding signal intensity,ScLsb1,65
same,SPOT peptide array binding signal intensity,ScLsb2,25
same,SPOT peptide array binding signal intensity,ScLsb3,327
same,SPOT peptide array binding signal intensity,ScLsb4,42
same,SPOT peptide array binding signal intensity,ScMyo3,≤ 0
same,SPOT peptide array binding signal intensity,ScMyo5,1.75
same,SPOT peptide array binding signal intensity,ScNbp2,295
same,SPOT peptide array binding signal intensity,ScPex13,7.5
same,SPOT peptide array binding signal intensity,ScRvs167,45.2
same,SPOT peptide array binding signal intensity,ScSho1,946
same,SPOT peptide array binding signal intensity,ScSla1-D1-D2,159
same,SPOT peptide array binding signal intensity,ScSla1-D3,46
same,SPOT peptide array binding signal intensity,SpAbp1-D1,95.5
same,SPOT peptide array binding signal intensity,SpBbc1,32.8
same,SPOT peptide array binding signal intensity,SpBzz1-D1,396
same,SPOT peptide array binding signal intensity,SpBzz1-D2,≤ 0
same,SPOT peptide array binding signal intensity,SpCyk3,9
same,SPOT peptide array binding signal intensity,SpHof1,353
same,SPOT peptide array binding signal intensity,SpHof1-2,71
same,SPOT peptide array binding signal intensity,SpHof1-3,594
same,SPOT peptide array binding signal intensity,SpHse1,526
same,SPOT peptide array binding signal intensity,SpLsb1,8.25
same,SPOT peptide array binding signal intensity,SpLsb4,42
same,SPOT peptide array binding signal intensity,SpMyo1,1
same,SPOT peptide array binding signal intensity,SpNbp2,1510
same,SPOT peptide array binding signal intensity,SpPex13,17
same,SPOT peptide array binding signal intensity,SpRvs167,68.8
same,SPOT peptide array binding signal intensity,SpSla1-D1-D2,≤ 0
same,SPOT peptide array binding signal intensity,SpSla1-D3,10
